Data as given in ChEMBL document CHEMBL1961873, “Compounds: GSK PKIS; Assays: Nanosyn kinase panel” (2012).

How the values were obtained:
[1] = target: T1, Inhibitor of nuclear factor kappa-B kinase subunit epsilon (Homo sapiens) (UniProt Q14164); settings: at 1 µM;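 further: reported values are averaged percent inhibition figures against human IKKε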
T1 sequence (whole entry): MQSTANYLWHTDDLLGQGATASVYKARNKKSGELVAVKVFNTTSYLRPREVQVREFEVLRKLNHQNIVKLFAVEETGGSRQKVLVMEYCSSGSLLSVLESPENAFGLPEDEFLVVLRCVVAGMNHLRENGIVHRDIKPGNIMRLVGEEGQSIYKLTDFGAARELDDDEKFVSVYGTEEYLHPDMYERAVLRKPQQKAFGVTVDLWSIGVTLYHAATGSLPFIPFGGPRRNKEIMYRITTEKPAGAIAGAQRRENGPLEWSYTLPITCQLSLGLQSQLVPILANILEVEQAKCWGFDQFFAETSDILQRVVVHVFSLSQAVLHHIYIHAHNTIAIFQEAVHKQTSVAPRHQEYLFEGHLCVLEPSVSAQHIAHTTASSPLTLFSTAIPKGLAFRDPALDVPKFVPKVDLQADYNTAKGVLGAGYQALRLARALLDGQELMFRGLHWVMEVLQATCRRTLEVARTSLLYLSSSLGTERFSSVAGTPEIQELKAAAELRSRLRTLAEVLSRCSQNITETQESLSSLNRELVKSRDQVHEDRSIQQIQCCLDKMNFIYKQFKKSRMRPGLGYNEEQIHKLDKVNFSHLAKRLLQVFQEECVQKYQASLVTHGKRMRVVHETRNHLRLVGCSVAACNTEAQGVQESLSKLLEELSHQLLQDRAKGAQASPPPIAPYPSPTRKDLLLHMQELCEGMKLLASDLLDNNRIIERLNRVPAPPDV

[2] = target: T2, Serine/threonine-protein kinase Nek1 (Homo sapiens) (UniProt Q96PY6); settings: at 0.1 µM
T2 sequence (whole entry): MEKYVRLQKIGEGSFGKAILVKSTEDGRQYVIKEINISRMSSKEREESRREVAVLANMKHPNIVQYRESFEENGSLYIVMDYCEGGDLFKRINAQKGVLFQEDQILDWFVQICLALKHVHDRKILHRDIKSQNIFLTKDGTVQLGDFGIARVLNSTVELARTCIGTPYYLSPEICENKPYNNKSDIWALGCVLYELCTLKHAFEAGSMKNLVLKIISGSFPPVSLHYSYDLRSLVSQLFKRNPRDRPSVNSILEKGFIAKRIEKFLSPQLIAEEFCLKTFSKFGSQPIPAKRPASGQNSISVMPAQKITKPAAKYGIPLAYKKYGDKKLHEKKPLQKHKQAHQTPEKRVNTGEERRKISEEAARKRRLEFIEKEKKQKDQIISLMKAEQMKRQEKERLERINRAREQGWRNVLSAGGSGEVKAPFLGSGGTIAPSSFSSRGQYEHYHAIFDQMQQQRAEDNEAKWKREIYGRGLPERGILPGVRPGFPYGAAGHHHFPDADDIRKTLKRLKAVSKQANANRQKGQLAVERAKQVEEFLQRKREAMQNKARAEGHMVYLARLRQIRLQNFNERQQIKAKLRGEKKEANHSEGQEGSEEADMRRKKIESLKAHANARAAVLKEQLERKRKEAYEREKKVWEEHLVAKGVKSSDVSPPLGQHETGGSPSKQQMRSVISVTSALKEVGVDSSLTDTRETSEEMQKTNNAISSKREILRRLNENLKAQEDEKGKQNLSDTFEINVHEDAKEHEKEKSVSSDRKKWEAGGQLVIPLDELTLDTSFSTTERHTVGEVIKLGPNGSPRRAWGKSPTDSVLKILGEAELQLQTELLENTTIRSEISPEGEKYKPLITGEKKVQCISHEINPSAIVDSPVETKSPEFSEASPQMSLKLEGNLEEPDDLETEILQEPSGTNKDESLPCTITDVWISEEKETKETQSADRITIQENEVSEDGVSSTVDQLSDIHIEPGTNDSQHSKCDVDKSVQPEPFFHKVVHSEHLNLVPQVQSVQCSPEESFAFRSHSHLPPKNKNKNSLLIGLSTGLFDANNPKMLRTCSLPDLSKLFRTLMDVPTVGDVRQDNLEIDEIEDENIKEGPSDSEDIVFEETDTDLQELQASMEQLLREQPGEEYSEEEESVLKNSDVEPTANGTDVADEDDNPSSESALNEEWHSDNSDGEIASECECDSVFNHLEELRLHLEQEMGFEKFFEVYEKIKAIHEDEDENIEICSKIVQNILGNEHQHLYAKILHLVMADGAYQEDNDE

[3] = target: T2, Serine/threonine-protein kinase Nek1 (Homo sapiens); settings: at 1 µM
[4] = target: T3, Serine/threonine-protein kinase Nek2 (Homo sapiens) (UniProt P51955); settings: at 0.1 µM
T3 sequence (whole entry): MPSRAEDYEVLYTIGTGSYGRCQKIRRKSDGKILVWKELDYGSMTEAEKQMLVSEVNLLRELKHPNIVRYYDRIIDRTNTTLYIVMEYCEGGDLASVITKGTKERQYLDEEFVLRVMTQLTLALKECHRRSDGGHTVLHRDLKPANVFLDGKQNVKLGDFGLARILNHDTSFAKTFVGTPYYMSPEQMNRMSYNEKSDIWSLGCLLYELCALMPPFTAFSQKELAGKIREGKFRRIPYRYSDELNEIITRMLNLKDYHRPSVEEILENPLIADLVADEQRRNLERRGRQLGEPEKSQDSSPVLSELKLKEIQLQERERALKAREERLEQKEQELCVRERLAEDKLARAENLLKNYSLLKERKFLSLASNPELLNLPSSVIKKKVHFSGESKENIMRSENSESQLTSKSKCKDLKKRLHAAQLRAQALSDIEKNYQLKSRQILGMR

[5] = target: T3, Serine/threonine-protein kinase Nek2 (Homo sapiens); settings: at 1 µM
[6] = target: Serine/threonine-protein kinase Nek6 (Homo sapiens) (UniProt Q9HC98); settings: at 0.1 µM
[7] = target: Serine/threonine-protein kinase Nek6 (Homo sapiens) (UniProt Q9HC98); settings: at 1 µM
[8] = target: Serine/threonine-protein kinase Nek7 (Homo sapiens) (UniProt Q8TDX7); settings: at 0.1 µM
[9] = target: Serine/threonine-protein kinase Nek7 (Homo sapiens) (UniProt Q8TDX7); settings: at 1 µM
[10] = target: T4, Serine/threonine-protein kinase Nek9 (Homo sapiens) (UniProt Q8TD19); settings: at 0.1 µM
T4 sequence (whole entry): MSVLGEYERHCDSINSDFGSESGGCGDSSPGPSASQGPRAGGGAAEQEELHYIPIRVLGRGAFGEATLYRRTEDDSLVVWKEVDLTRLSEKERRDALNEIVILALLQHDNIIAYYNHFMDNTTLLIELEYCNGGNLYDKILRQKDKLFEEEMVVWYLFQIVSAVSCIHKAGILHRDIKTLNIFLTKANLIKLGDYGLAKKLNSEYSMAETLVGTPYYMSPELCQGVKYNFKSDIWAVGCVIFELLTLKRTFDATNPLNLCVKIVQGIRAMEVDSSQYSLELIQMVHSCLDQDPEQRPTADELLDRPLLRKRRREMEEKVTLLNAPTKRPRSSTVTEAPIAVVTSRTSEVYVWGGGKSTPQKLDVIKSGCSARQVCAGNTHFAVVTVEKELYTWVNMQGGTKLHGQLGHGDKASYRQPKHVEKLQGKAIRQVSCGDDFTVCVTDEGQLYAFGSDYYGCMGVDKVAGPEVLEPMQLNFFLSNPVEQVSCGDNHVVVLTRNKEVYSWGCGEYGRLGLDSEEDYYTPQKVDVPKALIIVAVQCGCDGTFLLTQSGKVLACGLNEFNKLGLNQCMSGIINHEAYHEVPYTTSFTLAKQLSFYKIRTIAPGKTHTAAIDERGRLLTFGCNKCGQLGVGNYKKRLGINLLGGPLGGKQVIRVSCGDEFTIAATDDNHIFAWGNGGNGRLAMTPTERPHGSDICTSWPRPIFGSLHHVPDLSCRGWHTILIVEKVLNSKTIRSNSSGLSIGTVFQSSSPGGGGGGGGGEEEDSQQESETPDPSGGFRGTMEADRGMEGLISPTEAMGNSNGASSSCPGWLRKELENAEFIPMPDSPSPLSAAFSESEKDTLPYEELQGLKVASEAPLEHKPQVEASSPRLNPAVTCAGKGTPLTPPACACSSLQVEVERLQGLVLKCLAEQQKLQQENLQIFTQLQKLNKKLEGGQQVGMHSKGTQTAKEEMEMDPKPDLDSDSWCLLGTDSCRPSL

[11] = target: T4, Serine/threonine-protein kinase Nek9 (Homo sapiens); settings: at 1 µM
[12] = target: Serine/threonine-protein kinase PLK1 (Homo sapiens) (UniProt P53350); settings: at 0.1 µM
[13] = target: Serine/threonine-protein kinase PLK1 (Homo sapiens) (UniProt P53350); settings: at 1 µM
[14] = target: T5, Dual specificity protein kinase TTK (Homo sapiens) (UniProt P33981); settings: at 0.1 µM
T5 sequence (whole entry): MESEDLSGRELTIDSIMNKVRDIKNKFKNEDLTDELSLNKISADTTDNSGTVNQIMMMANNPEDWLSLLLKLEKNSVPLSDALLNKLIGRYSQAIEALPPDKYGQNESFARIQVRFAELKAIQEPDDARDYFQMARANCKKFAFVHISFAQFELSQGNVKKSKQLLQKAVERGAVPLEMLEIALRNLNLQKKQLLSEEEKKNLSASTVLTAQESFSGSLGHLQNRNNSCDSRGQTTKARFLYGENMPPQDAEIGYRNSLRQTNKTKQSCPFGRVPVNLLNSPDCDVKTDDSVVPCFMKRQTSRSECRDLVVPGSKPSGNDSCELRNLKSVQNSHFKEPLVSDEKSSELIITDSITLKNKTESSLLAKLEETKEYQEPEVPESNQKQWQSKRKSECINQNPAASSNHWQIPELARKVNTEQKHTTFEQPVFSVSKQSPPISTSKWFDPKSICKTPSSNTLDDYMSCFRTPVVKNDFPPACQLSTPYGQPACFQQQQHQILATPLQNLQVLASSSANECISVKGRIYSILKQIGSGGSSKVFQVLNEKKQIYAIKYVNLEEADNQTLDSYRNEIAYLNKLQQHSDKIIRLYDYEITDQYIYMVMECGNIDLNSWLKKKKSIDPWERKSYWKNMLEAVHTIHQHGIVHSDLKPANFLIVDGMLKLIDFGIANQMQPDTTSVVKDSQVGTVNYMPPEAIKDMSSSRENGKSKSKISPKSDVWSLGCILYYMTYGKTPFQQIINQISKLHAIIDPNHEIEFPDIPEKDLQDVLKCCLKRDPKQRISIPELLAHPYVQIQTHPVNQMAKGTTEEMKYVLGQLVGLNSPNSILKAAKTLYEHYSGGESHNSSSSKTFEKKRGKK

[15] = tested on: T6, Receptor-type tyrosine-protein kinase FLT3 (Homo sapiens), P36888 [D835Y]; settings: at 1 µM
T6 sequence (whole entry): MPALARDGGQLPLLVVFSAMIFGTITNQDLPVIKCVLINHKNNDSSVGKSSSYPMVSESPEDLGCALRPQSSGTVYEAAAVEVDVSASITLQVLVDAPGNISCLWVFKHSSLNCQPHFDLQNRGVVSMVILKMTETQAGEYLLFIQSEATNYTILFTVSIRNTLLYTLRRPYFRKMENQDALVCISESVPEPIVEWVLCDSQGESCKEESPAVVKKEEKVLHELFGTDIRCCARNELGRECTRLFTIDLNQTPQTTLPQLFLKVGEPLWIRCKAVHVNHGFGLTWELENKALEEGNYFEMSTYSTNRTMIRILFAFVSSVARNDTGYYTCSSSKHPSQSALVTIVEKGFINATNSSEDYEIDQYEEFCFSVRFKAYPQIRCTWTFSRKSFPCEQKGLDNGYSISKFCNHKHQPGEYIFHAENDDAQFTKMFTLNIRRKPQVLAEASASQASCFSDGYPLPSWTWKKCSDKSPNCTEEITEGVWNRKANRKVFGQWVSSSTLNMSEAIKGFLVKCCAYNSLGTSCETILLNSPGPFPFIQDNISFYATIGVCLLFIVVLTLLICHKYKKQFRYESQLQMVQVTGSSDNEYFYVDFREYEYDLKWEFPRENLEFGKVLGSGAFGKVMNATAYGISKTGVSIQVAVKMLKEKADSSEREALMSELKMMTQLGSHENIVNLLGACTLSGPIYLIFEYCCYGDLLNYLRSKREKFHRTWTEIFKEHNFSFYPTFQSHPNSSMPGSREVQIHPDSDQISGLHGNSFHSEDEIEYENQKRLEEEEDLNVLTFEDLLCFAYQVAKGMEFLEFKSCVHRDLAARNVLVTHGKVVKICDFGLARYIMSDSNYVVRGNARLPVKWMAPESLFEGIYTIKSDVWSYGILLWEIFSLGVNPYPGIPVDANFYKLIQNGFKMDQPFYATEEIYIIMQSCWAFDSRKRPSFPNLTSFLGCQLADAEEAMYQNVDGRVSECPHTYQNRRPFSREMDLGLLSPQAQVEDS

[16] = target: Vascular endothelial growth factor receptor 3 (Homo sapiens) (UniProt P35916); settings: at 0.1 µM
[17] = target: Vascular endothelial growth factor receptor 3 (Homo sapiens) (UniProt P35916); settings: at 1 µM
[18] = target: Macrophage colony-stimulating factor 1 receptor (Homo sapiens) (UniProt P07333); settings: at 0.1 µM
[19] = target: Macrophage colony-stimulating factor 1 receptor (Homo sapiens) (UniProt P07333); settings: at 1 µM
[20] = target: Tyrosine-protein kinase Fyn (Homo sapiens) (UniProt P06241); settings: at 0.1 µM
Tyrosine-protein kinase Fyn (Homo sapiens), sequence (P06241 2-537 limits assumed): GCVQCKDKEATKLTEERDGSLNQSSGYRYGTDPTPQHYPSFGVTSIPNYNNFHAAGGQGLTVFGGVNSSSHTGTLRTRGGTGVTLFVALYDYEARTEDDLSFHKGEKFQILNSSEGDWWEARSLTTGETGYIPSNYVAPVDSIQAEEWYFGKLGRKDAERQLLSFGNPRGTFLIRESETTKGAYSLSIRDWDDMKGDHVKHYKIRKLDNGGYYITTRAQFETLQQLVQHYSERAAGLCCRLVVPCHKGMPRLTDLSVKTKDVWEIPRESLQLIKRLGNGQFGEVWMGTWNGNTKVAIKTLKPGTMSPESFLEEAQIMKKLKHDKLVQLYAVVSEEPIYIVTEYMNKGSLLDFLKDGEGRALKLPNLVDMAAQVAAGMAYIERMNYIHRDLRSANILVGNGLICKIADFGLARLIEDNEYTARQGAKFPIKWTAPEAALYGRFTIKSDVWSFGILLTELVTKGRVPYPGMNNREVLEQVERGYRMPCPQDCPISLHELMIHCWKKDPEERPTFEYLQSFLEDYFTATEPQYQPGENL

Serine/threonine-protein kinase Nek7 (Homo sapiens), sequence (Q8TDX7 whole entry, looked up): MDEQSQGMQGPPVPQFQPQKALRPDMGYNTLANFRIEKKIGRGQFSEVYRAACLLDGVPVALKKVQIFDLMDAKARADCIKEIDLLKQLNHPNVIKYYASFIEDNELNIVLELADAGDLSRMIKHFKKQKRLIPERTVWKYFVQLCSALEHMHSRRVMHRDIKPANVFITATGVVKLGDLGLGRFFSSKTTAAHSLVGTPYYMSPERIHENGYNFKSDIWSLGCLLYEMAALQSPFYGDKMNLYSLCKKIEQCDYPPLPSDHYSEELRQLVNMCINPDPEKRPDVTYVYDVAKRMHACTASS
Serine/threonine-protein kinase Nek6 (Homo sapiens), sequence (Q9HC98 whole entry): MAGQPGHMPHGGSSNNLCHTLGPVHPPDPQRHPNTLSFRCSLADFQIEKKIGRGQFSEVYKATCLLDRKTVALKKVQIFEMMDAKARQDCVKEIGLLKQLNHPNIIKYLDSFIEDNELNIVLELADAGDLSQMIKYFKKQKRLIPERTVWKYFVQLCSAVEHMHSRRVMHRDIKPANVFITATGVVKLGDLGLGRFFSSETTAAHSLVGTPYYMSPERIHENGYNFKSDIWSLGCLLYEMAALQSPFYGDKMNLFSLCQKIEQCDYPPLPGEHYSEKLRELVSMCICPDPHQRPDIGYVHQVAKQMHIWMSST
Macrophage colony-stimulating factor 1 receptor (Homo sapiens), sequence (P07333 whole entry): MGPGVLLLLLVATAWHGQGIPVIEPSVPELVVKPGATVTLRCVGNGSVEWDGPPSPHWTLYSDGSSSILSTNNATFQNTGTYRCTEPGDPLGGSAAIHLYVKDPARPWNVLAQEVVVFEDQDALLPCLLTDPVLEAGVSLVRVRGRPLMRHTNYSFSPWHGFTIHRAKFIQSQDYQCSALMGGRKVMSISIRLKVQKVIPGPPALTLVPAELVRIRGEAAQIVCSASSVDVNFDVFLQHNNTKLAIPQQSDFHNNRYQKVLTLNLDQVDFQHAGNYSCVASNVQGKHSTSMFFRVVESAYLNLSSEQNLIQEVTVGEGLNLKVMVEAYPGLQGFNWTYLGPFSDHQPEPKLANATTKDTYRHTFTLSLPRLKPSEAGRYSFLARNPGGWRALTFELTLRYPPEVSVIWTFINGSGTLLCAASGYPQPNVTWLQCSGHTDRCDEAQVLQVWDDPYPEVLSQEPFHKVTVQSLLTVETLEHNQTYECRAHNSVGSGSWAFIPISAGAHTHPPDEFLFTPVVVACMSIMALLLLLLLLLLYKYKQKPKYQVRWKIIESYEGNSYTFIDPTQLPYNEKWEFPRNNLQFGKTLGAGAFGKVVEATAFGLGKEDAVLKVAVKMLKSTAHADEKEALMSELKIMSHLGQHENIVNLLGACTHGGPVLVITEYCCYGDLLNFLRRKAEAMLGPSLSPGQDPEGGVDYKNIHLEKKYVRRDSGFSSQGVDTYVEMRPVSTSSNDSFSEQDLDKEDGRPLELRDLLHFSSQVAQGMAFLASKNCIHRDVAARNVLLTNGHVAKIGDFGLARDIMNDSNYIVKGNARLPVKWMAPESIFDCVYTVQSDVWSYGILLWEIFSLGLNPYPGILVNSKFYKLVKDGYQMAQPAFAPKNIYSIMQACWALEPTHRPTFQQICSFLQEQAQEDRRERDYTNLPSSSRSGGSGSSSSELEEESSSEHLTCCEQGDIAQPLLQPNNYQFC
Serine/threonine-protein kinase PLK1 (Homo sapiens), sequence (P53350 whole entry): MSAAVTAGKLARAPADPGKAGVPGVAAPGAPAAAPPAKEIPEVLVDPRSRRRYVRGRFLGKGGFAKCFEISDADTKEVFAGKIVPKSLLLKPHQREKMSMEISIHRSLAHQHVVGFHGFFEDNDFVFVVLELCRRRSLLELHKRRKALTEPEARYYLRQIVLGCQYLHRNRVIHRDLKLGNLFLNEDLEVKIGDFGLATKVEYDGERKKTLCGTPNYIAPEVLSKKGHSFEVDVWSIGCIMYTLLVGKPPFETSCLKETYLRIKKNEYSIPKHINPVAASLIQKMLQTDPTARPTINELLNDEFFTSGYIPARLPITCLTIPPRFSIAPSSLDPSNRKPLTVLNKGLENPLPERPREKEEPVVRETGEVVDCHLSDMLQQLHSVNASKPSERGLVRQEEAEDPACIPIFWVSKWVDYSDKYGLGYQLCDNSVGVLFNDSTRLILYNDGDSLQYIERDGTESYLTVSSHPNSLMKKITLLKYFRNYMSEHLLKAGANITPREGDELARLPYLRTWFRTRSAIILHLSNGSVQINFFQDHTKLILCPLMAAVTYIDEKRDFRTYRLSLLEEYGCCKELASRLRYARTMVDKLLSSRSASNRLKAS
Vascular endothelial growth factor receptor 3 (Homo sapiens), sequence (P35916 whole entry): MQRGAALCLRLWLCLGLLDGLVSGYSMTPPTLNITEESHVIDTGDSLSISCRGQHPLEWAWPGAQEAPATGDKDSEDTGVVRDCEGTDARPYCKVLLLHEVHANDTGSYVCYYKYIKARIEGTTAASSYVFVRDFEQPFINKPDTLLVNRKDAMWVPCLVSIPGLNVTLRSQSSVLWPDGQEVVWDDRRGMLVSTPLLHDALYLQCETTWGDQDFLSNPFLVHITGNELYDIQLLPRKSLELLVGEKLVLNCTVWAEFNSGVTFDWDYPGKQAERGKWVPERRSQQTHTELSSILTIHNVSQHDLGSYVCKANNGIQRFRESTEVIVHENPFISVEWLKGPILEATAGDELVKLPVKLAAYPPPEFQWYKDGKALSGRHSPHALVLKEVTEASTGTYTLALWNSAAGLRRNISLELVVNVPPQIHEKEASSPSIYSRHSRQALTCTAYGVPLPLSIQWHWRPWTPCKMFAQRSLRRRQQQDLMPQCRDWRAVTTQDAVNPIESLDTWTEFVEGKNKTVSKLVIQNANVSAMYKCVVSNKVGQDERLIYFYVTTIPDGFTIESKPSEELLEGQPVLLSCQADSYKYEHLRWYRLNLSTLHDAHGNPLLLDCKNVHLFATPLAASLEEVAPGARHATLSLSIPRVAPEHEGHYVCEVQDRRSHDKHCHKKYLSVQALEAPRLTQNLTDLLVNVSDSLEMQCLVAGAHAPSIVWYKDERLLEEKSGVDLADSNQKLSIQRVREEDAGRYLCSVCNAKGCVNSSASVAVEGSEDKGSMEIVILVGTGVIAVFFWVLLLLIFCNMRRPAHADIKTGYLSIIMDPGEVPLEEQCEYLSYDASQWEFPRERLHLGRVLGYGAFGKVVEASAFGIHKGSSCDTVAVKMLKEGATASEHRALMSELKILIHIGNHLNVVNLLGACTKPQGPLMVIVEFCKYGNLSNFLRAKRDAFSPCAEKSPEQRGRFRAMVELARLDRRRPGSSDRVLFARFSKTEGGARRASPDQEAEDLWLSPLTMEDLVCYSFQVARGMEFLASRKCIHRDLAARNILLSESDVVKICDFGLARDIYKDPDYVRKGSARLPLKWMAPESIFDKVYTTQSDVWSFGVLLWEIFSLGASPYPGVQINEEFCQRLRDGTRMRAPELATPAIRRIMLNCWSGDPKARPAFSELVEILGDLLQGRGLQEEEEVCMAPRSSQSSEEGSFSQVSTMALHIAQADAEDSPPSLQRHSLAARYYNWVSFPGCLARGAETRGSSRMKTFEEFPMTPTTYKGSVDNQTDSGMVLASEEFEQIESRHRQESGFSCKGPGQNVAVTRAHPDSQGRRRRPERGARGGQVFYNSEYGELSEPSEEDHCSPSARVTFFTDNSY

Nc1nc(-c2cccc(Cl)c2)c(-c2ccc3ncccc3n2)s1
inhibition [1]: 8.93%
inhibition [2]: 2.49%
inhibition [3]: 6.68%
inhibition [4]: 5.95%
inhibition [5]: 4.63%
inhibition [6]: 3.94%
inhibition [7]: 6.59%
inhibition [8]: 1.99%
inhibition [9]: 4.09%
inhibition [10]: 6.55%
inhibition [11]: 12.5%
inhibition [12]: 3.47%
inhibition [13]: 4.49%
inhibition [14]: 14%
inhibition [15]: 0.82%
inhibition [16]: 0.27%
inhibition [17]: 9.77%
inhibition [18]: 1.82%
inhibition [19]: 2.3%
inhibition [20]: 4.49%

NS(=O)(=O)c1ccc(N/N=C2\C(=O)Nc3ccc4ncccc4c32)cc1
inhibition [1]: 44.7%
inhibition [2]: 1.98%
inhibition [3]: 5.54%
inhibition [4]: 3.42%
inhibition [5]: 4.79%
inhibition [6]: -0.98%
inhibition [7]: -0.3%
inhibition [8]: 4.59%
inhibition [9]: 7.69%
inhibition [10]: 9.44%
inhibition [11]: 41%
inhibition [12]: 2.36%
inhibition [13]: 2.5%
inhibition [14]: 61.2%
inhibition [15]: 80.4%
inhibition [16]: 43.9%
inhibition [17]: 86%
inhibition [18]: 34.8%
inhibition [19]: 79.3%
inhibition [20]: 8.75%

c1cc(-c2cnn3nc(N4CCOCC4)ccc23)nc(NC2CC2)n1
inhibition [1]: 5.49%
inhibition [2]: 3.14%
inhibition [3]: 6.78%
inhibition [4]: 4.47%
inhibition [5]: 4.05%
inhibition [6]: 0.95%
inhibition [7]: 0.56%
inhibition [8]: 3.89%
inhibition [9]: 4.77%
inhibition [10]: -1.68%
inhibition [11]: -2.57%
inhibition [12]: 2.55%
inhibition [13]: 2.08%
inhibition [14]: 18.4%
inhibition [15]: 37.5%
inhibition [16]: 5.93%
inhibition [17]: 29.9%
inhibition [18]: 6.94%
inhibition [19]: 33.7%
inhibition [20]: 0.47%
